Most compounds without a hit are left out; they make up all but 0.44% or so of the library.
EPAC1 agonist – agonists of human EPAC1 | AID 720707 | EPAC1 agonist qHTS, biochemical assay; response scale: 100% = response to 6.5 mM cAMP | 360,000 tested, 0.073% active | Potency, µM (titrated, usually from 154 µM), without a hit: top-dose activation, most hits filed as activators; note: nearly all actives have a fitted effect of over 60% in size
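Read-out is the fluorescence drop as BODIPY-GDP leaves Rap1B (480 nm excitation, 540 nm emission), recorded every 5 minutes over 30 minutes. Reactions held 100 nM EPAC1, 250 nM Rap1B–BODIPY-GDP and 50 uM GDP, with 6.5 mM cAMP setting full activation.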
USP1-UAF1 inh – inhibitors of human USP1/UAF1 deubiquitinase; recombinant USP1/UAF1, Ub-Rhodamine cleavage fluorescence; 390,000 tested, 0.23% active; Potency, µM (series often up to 57.1 µM), inactives show at the top dose activity change, negative = inhibition, hits mostly inhibitors; note: % is set by controls: 0 for no effect and ±100 for the full control effect; nearly all actives have a fitted effect of over 60% in size
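Step one: compound is pinned into 1nM USP1/UAF1 in HEPES pH 7.8 buffer with TCEP. Step two: 15 min room-temperature incubation. Step three: Ub-Rho (150nM final) starts cleavage, tracked by fluorescence over six one-minute reads.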
EPAC2 ag – EPAC2 (human) agonism; EPAC2 activation, biochemical qHTS; response scale: 100% = 6.5 mM cAMP response; Potency, µM (doses to about 154 µM), inactives show at the top dose activation, most hits filed as activators; 360,000 tested, 0.079% active; Q8WZA2; note: nearly all actives have a fitted effect of over 50% in size
Target sequence (Q8WZA2 whole entry, looked up): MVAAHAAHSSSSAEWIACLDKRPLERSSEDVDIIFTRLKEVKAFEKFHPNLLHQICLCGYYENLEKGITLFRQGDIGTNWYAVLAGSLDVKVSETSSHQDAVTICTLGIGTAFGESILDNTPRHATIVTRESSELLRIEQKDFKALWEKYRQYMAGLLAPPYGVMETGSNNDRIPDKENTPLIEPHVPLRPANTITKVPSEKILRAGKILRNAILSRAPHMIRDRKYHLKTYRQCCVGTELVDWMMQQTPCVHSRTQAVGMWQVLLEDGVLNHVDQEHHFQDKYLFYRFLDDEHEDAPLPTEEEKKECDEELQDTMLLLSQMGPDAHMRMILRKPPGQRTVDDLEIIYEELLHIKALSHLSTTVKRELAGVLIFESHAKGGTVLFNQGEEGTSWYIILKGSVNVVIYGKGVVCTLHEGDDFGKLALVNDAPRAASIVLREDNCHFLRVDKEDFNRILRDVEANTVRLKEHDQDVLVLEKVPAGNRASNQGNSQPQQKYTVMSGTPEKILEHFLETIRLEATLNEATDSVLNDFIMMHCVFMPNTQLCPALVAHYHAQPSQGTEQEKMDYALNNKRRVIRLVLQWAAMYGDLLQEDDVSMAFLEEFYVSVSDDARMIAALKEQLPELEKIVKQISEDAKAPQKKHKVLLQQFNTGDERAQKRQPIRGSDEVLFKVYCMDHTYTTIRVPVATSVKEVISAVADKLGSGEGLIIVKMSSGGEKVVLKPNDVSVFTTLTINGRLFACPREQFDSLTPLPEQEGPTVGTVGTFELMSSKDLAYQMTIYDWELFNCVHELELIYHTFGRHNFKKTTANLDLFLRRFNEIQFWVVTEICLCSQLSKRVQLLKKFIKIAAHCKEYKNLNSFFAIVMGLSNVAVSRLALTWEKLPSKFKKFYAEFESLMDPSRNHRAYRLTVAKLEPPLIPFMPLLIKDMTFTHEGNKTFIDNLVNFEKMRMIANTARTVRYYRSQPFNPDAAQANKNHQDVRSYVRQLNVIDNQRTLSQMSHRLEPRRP
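Readout is BODIPY fluorescence (480 nm excitation, 540 nm emission), which falls as labeled GDP is exchanged off Rap1B. EPAC2 at 100 nM acted on 250 nM RAP1B-BODIPY-GDP with 50 uM GDP present.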
EPAC2 antag – antagonists of human EPAC2. Q8WZA2. EPAC2 GEF exchange of Rap1B-BODIPY-GDP, fluorescence. Potency, µM (highest dose often 114 µM), without a hit: at the top dose activity, negative = inhibition, usual class: inhibitors. 360,000 tested, 0.18% active; note: % is set by controls: 0 for no effect and ±100 for the full control effect; nearly all actives have a fitted effect of over 45% in size
EPAC1 antagonist – antagonists of human EPAC1; EPAC1 GEF assay, Rap1b-BODIPY-GDP exchange fluorescence; Potency, µM (highest dose often 115 µM), for inactives: at the highest dose activity change, negative = inhibition, hits mostly inhibitors; 360,000 tested, 0.14% active;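 note: plate controls were vehicle for no effect and positive control for full effect; nearly all actives have a fitted effect of over 50% in size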
* marks the source's active call; other numbers are inactive results; i = inactive; u = inconclusive; x = no result given. Calls come from the whole dose curve; as a rule, active = well fitted curve in the direction sought with a large enough effect; inconclusive = small, poorly fitted or top-dose-only effect, or another doubt; inactive = no such curve, though single readings can be large; an effect the other way counts as inactive or inconclusive. Potency is the fitted concentration of half-maximal effect.

SMILES | EPAC1 agonist | USP1-UAF1 inh | EPAC2 ag | EPAC2 antag | EPAC1 antagonist
CCOC(=O)C1CCCCN1Cc1cccc(Oc2ccccc2)c1 (configuration not stated) | -3.4% | 2.7% | 2.9% | 39.8µM* | -15.0%
Cc1cc(C)n(CCOc2ccc(Br)cc2)n1 | 8.8% | -23.1% | 3.6% | 35.5µM* | 11.7%
Clc1cccc(-c2ccc3nccn3c2)c1Cl | 3.8% | x | 8.8% | u | -27.0%
Cc1ccc(COc2ccsc2-c2n[nH]c(=S)n2C)cc1 | 25.3% | -18.6% | 3.6% | 4.8% | -7.5%
C#Cc1ccc([C@H]2C=C(C(=O)NCc3ccccc3)O[C@@H](OCC)[C@@H]2CCCO)cc1 | -18.7% | -23.5% | -5.1% | 25.1µM* | -26.6%
CC[C@H]1C(c2ccc(F)cc2)=NN(c2ccccc2)[C@@H]1CO | -14.0% | -27.0% | 3.0% | 50.1µM* | -13.8%
Cc1ccc(S(=O)(=O)N2[C@@H](c3ccc(Cl)cc3)C(C(=O)O)=CC[C@H]2c2cccc(Cl)c2)cc1 | 0.3% | -23.8% | 4.9% | u | -12.1%
Oc1ccc(/C(Cc2ccccn2)=N\Nc2ccccc2)c(O)c1 | 19.4% | -9.4% | 7.9% | 44.7µM* | u
COc1ccc(-c2cn3c(n2)sc2cc(C(=O)NCCc4ccc(OC)cc4OC)ccc23)cc1 | x | -26.5% | x | x | x
Cc1ccccc1CNC(=O)C1CCCCN1S(=O)(=O)c1ccc(F)cc1 (configuration not stated) | x | 8.7% | x | x | x
CCOC(=O)c1c(NC(=O)/C=C\C(=O)O)sc(C)c1-c1ccccc1 | 3.6% | -3.9% | 0.5% | -18.1% | -8.8%
CCN(CC)c1ccc(N=C2C(=O)Nc3ccccc32)cc1 | -11.5% | 31.6µM* | -0.6% | 1.7% | -24.1%
COc1ccc(-c2cc(C(=O)NCc3ccc(F)cc3)c3c(-c4ccc(F)cc4)[nH]nc3n2)cc1OC | x | -2.9% | x | x | x
C=C(C)Cn1c(C)cc(C)c(S(=O)(=O)c2ccc(C)cc2)c1=O | -9.1% | u | 9.7% | 35.5µM* | -15.0%
C#CCOCCOCCOCCNc1nc(N2CCN(C(=O)CCCCCCCCCCNC(=O)[C@H](CO)n3cc(CCCSC)nn3)CC2)nc(N2CCN(C(=O)CCCCCCCCCCNC(=O)[C@H](CCCN=C(N)N)n3cc(C[C@@H](C)CC)nn3)CC2)n1 | -30.5% | u | -19.0% | u | 56.2µM*
CCOc1ccc(-c2cc(C)n3nc(C(=O)Nc4cc(Cl)ccc4O)cc3n2)cc1 | x | -4.9% | x | x | x
N#C/C(=C/c1ccc(N2CCCCC2)o1)C(=O)Nc1ccc(Cl)cc1 | 100µM* | 28.2µM* | 100µM* | 5.2% | 0.8%
N#C/C(=C/c1ccc(N2CCCCC2)o1)C(=O)Nc1ccc2ccccc2c1 | 23.5% | 34.4% | 6.4% | 18.7% | 47.9%
COc1ccc(NC(=O)c2cccnc2NCCc2ccccc2)cc1 | 56.2µM* | -14.9% | 31.6µM* | -4.5% | 51.8%
NC1=C(Br)C(=O)c2ncccc2C1=O | -1.3% | 4.47µM* | 13.3% | u | u
CCc1ccccc1NC(=O)COC(=O)c1c(C)nsc1NC | -6.9% | -22.2% | 4.2% | 3.3% | 8.6%
O=S(=O)(O)c1ccc(O)c2cc(Nc3ccccc3)ccc12 | 18.8% | 12.6µM* | 27.8% | u | 10µM*
Cc1c(-c2ccccc2)c(=O)oc2c(CN3CCOCC3)c(O)ccc12 | x | 10.7% | x | x | x
Cc1ccc(/C=c2\sc3nc(-c4ccccc4Br)nn3c2=O)o1 | -14.7% | -23.3% | 7.7% | 15.0% | -17.6%
Cn1c(=O)c(N)c2c3c(c(Br)ccc31)C(=O)c1ccccc1-2 | 112µM* | 243.7% | u | 29.7% | 30.5%
CN1/C(=C\C=C2/C(=O)Oc3ccccc3C2=O)C(C)(C)c2ccccc21 | 79.4µM* | u | 79.4µM* | i | i
Cn1c(-c2sccc2OCc2ccc(Cl)cc2Cl)n[nH]c1=S | -13.3% | -23.0% | 6.5% | -14.0% | 89.1µM*
Cc1nc2ccccc2c(=O)n1/N=C/c1ccc(O)c(O)c1O | 7.3% | -15.6% | -3.9% | 3.2% | u
COc1ccc(Cl)cc1S(=O)(=O)N1CCN=C1C | -14.4% | -7.1% | -7.0% | -13.9% | 3.0%

Assay outcomes as filed in PubChem.
